FBW7 activator – human FBW7 E3 ligase activation, primary screen | Q969H0 | AlphaScreen FBW7–phospho-cyclin E peptide binding, activator screen | normalized activity (activation), % at 26.1 µM | 650,000 compounds, 0.13% hits | AID 1259310; in the data active means normalized activity above about 1.9%;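 further: purified mutant Fbw7 with reduced substrate affinity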
GPR151 ag – human GPR151 activation; AID 1508602; PathHunter beta-arrestin GPR151 cells, luminescence; Q8TDV0; activation, % at 11.2 µM; 650,000 compounds, 1% hits; in the data active means activation above about 4.9%;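 further: 0% = median of compound wells and 100% = cells with positive control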
Target sequence (Q8TDV0 whole entry, looked up): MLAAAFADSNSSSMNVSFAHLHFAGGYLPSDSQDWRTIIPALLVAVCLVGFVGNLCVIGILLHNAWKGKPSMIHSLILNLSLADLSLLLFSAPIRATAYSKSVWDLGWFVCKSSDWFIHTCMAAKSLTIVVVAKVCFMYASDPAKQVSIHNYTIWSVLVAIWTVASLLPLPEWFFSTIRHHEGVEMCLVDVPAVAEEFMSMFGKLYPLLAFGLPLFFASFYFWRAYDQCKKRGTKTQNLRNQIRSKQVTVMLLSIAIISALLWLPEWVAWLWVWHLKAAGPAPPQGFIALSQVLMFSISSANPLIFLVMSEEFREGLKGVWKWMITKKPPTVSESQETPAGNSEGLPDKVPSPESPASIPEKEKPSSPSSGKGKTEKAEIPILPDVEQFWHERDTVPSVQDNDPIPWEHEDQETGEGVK
MITF inh – blocks human microphthalmia-associated transcription factor; 650,000 compounds, 0.91% hits; AID 1259374; AlphaScreen MITF homodimerization, bead proximity signal; inhibition, % at 2.6 µM; O75030; in the data active means inhibition above about 50%;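 further: 0% = vehicle wells with protein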
TEAD-YAP block – TEAD-YAP interaction inhibition. HEK-TIYL cells, TEAD-Gal4/YAP UAS-luciferase luminescence. 640,000 compounds, 1.4% hits. AID 1259422. inhibition, % at 9.12 µM; in the data active means inhibition above about 32%;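 further: 0% = median of test compound wells and 100% = reference inhibitor wells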
GPR151 conf act – human GPR151 activation, confirmation screen. shares compounds with GPR151 ag. GPR151 PathHunter beta-arrestin cells, luminescence, 90 min; % of EA-reagent control over plate median. AID 1508609. 6,700 tested, under 10 active. activation, % at 11.2 µM;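 active means mean percent activation across replicates above the confirmation screen cutoff of 4.91%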
GPR119 ag – GPR119 activation, counter-screen for GPR151 activators | shares compounds with GPR151 ag | GPR119 PathHunter beta-arrestin cells, luminescence, 90 min; 0 = compound-well median, 100 = enzyme-acceptor control | activation, % at 11.2 µM | 6,700 compounds, 0.3% hits | AID 1508611;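 active means mean percent activation in the counterscreen above 29.09%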;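 further: counterscreen on off-target GPR119 to flag nonselective hits from the GPR151 activator screen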
Active calls of the source: *; · = no result given. Shown are actives, neighbours in structure and some others; about 3.5% of the full set was active somewhere.

SMILES	FBW7 activator	GPR151 ag	MITF inh	TEAD-YAP block	GPR151 conf act	GPR119 ag
N#Cc1ccc(CSc2nnc(-c3cccc(S(=O)(=O)N4CCCCC4)c3)o2)cc1	0	8.7*	0	-3	1	-7
CSc1ccc(C(Nc2ccccn2)c2ccc3ccc(C)nc3c2O)cc1 (stereo unspecified)	0	0	1	21	·	·
Cc1cncc2c(S(=O)(=O)N3CC[C@H](NC(=O)CN)C3)cccc12	0	6.1*	8	5	0	-11
CCOC(=O)/C(C(N)=O)=C(\OC)C(=O)CC(=O)c1ccc(C)cc1	0	5.5*	5	6	1	7
CS(=O)(=O)c1ccc2nc(NC(=O)CS(=O)(=O)c3ccc(Cl)cc3)sc2c1	0	5.4*	3	6	1	6
CCOC(=O)C1CCCN(Cc2ccc(NC(C)=O)cc2)C1 (stereo unspecified)	0	1	21	3	·	·
COc1ccc(N2CCN(C3CCCN(Cc4ccncc4)C3)CC2)cc1 (stereo unspecified)	0	0	0	0	·	·
CCOc1ccc(C(=O)Nc2cc(-c3nc4ccccc4s3)ccc2C)cc1Br	0	1	-2	1	·	·
COc1ccc(NC(=O)CCS(=O)(=O)c2ccccc2)cc1Cl	0	0	8	-17	·	·
CC(=O)c1ccc(NC(=O)c2cc3c(C)nn(-c4ccccc4)c3s2)cc1	0	-1	2	-19	·	·
COc1cc(OC)nc(Oc2cccc(C)c2/C=N/NC(=O)c2ccccn2)n1	0	6.0*	14	-45	-1	-11
CCOc1ccccc1N1C(=O)c2ccc(-c3nc4ccccc4c(=O)o3)cc2C1=O	0	-1	-2	-5	·	·
N#Cc1ccc(NC(=O)CCCc2ccccc2)cc1	0	5.1*	8	-81	0	-8
O=C(c1cc(-c2cccc(Cl)c2)nc2ccccc12)N1CCOCC1	0	11*	-10	7	-1	-3
Cc1ccc(S(=O)(=O)n2c(SCC(=O)NCCc3ccccc3)nc3ccccc32)cc1	0	5.4*	8	-7	0	6
CCOc1c(C)cc(-c2ncccc2O)cc1C	0	-1	9	-4	·	·
CC(=O)Nc1ccc(Nc2nc(-c3c(C)nc4ncccn34)cs2)cc1	0	0	3	-12	·	·
CCC(C)NC(=O)c1sc2nc(C)nc(N3CCC(C)CC3)c2c1C (stereo unspecified)	0	6.9*	5	0	0	-1
O=C(Nc1ccc2c(c1)OCCO2)c1cc(=O)c(OCc2ccccc2)c[nH]1	0	8.1*	-1	4	0	-1
O=[N+]([O-])c1ccc(CN2CCC(O)CC2)cc1	0	-1	18	-6	·	·
O=c1c2ccccc2ncn1Cc1c(F)cccc1F	0	4.9*	-2	1	-1	-15
CC(C)(C)c1ccc(CN2C3=NC(=O)CN3c3ccccc32)cc1	0	0	25	-3	·	·
COc1ccc(Cl)cc1NC(=O)c1cc(S(=O)(=O)N2CCN(c3ccccc3)CC2)ccc1F	1	1	22	-5	·	·
CCC(Sc1nc2cc3c(cc2c(=O)n1CCCCCC(=O)NCc1ccc2c(c1)OCO2)OCO3)C(=O)NCc1ccco1 (stereo unspecified)	0	0	0	0	·	·
Clc1ccc(-c2nc(N3CCCCC3)c3oc4ccccc4c3n2)cc1	0	1	3	8	·	·
CC(C)(C)OC(=O)N1CCC[C@H](Nc2ccnc(Cl)n2)C1	0	1	3	-41	·	·
CN(C)c1ccc(NC2CC(=O)N(c3cccc4ccccc34)C2=O)cc1 (stereo unspecified)	0	5.6*	33	5	0	4
O=C(N/N=C/c1ccc(O)c(O)c1)c1cc(O)cc(O)c1	0	-1	19	17	·	·
Cc1cccc(C)c1NC(=O)c1nc(S(C)(=O)=O)ncc1Cl	0	0	-15	-25	·	·
